From PubChem BioAssay AID743269 (The Scripps Research Institute Molecular Screening Center, 2014)
Out of some 370,000 compounds screened, about 2,400 (0.65%) were called active. This is one part of a sample in which actives are shown more often than they occur. A number with no mark means an inactive call.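 How the source made its calls: active means inhibition above the screen-wide mean plus 3 SD (cut at about 13% in these data); inactive means the rest.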

Each compound was assayed on HIV-1 integrase (with human LEDGF/p75) (assay: blockers of LEDGF/p75-dependent integrase strand transfer – biochemical, TR-FRET, high throughput, primary screen (AID 743269;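 further: signal is the Cy5 over europium emission ratio at 671 and 618 nm; 0% = plate median of compound wells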)). Settings: TR-FRET IN-LEDGF/p75 DNA integration, Eu/Cy5; at 3.7 µM; hits give high values.

SMILES | inhibition
C[C@H]1CCC/C=C/C(=O)c2c(O)cc(O)cc2CC(=O)O1 | -2.09%
c1cncc(CNc2ccnc(-c3ccc4c(c3)OCO4)n2)c1 | 2.55%
C=CCN(Cc1ccc2c(c1)OCO2)C(C#CC1CC1)C(C)(C)C (stereo not drawn) | 0.61%
CCOC(=O)c1ccc(NC(=O)c2c(N)n(C)c(=O)[nH]c2=O)cc1 | -0.3%
O=C(Cc1coc2ccc3ccccc3c12)NCc1cccs1 | 0.4%
CC(=O)O[C@H]1CC[C@@]2(C)[C@@H](CC[C@@H]3[C@@H]2CC[C@]2(C)[C@@H](C(C)(C)O)C[C@@H]32)C1 | 0.72%
COC(=O)C[C@@H]1CC[C@@H]2[C@@H](COc3ccc(NC(=O)Nc4ccc(F)c(F)c4)cc3C(=O)N2C)O1 | 0.03%
O=C1C(=O)N(Cc2ccc(-c3ccsc3)cc2)c2ccc(OC(F)(F)F)cc21 | 0.06%
COc1cccc(N(C)C(=O)[C@@H](C)[C@@H](O)c2ccc3ccccc3c2)c1 | 2.81%
CCOC(=O)C1CCN(C(=O)C(C)(C)NC(=O)Nc2ccccc2Cl)CC1 | -0.46%
CCOC(=O)[C@]12CCCC=C1N(CCCOC)C(=O)[C@@H]2CC(=O)N1CCOCC1 | 4.81%
COc1ccc2c(c1)CN1CN(CCc3ccccc3)S(=O)(=O)CC21 (stereo not drawn) | 3.16%
Cc1cc2c(c(=O)n1Cc1ccco1)C(c1ccccc1)C(C#N)=C(N)O2 (stereo not drawn) | 42.2% (active)
CC(C)(C)C1C/C(=C/c2ccco2)C(=O)/C(=C/c2ccco2)C1 (stereo not drawn) | 79.5% (active)
COc1ccc2c(C)cc(SCC(=O)NCC3CCCO3)nc2c1 (stereo not drawn) | 5.4%
O=C(Nc1nc2ccc(Cl)cc2s1)c1cc(-c2ccc(Cl)cc2)nc2ccccc12 | 6.18%
FC(F)(F)c1cccc(NC(=S)OC2CCC23CCC(c2ccccc2)CC3)c1 (stereo not drawn) | 2.54%
C=CCN1[C@H](CC(C)C)COc2cccc(N3CCCC3)c2S1(=O)=O | -3.3%
O=C(CSc1nc2ccccc2nc1N1CCCCC1)N1CCN(S(=O)(=O)c2cccc([N+](=O)[O-])c2)CC1 | 7.35%
COCCn1nnnc1C(c1cc2ccc(OC)cc2[nH]c1=O)N1CCc2ccccc2C1 (stereo not drawn) | 23.1% (active)
CCCCCCN1CCS(=O)(=O)N(Cc2ccc(C(F)(F)F)cc2)C(C(=O)OC)C1 (stereo not drawn) | -2.95%

SMILES | inhibition
Cc1sc2nc(SCC(=O)c3ccc(O)c(O)c3)n(Cc3ccco3)c(=O)c2c1C | 34.8% (active)
Nn1c(SCC(=O)N2c3ccccc3Sc3ccccc32)nnc1-c1n[nH]c2c1CCC2 | -0.96%
CCOc1ccc(NC(=S)NC(=O)/C=C/c2ccc(OC)cc2)c([N+](=O)[O-])c1 | 5.44%
CNC(=O)COc1ccc(S(=O)(=O)Nc2ccccc2)cc1 | -0.9%
COc1cc(NC(=O)COC(=O)c2ccc([N+](=O)[O-])s2)cc(OC)c1OC | 32.2% (active)
CC(=O)NC(CC(=O)O)c1ccc(F)cc1 (stereo not drawn) | -3.02%
COc1cc(/C=C/C(=O)n2cnc3ccccc32)cc(OC)c1OC | -2.83%
O=C(CN1CCC(NC(=O)NCc2ccccc2)CC1)Nc1ccc2c(c1)OCCO2 | 0.58%
Cc1ccc(-n2c(SCC(=O)Nc3ccc(S(=O)(=O)Nc4nccs4)cc3)nnc2-c2ccncc2)cc1 | -1.61%
COc1ccc(Cn2cc(CN3[C@@H](CC(C)C)COc4cc(Br)ccc4S3(=O)=O)nn2)cc1 | 3.34%
COC(=O)[C@]12C[C@H](CC(=O)NCc3ccccc3)C(=O)N(CCC3=CCCCC3)C1=C[C@H](C(C)C)O[C@@H]2C1CC1 | -3.27%
CC(C)N1CCCCC(NC(=O)c2ccc3ccccc3c2)C1=O (stereo not drawn) | 0.96%
CCc1cc2cc(OC)ccc2nc1SCC(=O)Nc1cc(OC)c(OC)cc1C(=O)O | 17.2% (active)
CCCC(C(=O)OCCN(CC)CC)(c1ccccc1)c1ccccc1 | -3.9%
O=C(CC(Cc1ccccc1)C(=O)O)NCCc1ccc2c(c1)OCO2 (stereo not drawn) | -1.84%
Cc1c(C#N)c(NC(=O)c2ccccc2)n(Cc2ccccc2)c1C | 0.96%
COc1ccc(-c2c(C(C)=O)c(C)nc3sc4c(=O)n(-c5ccc(C)cc5)nnc4c23)cc1 | -0.97%
CC(CCN1CCC(C(O)(c2ccccc2)c2ccccc2)CC1)Oc1ccc([N+](=O)[O-])cc1Cl (stereo not drawn) | 5.97%
Clc1cc(NC2CCCCC2)ncn1 | 21.7% (active)
CN(C(=O)COC(=O)c1cc(=O)[nH]c2ccccc12)C1CCCCC1 | -9.3%
COc1cccc(/C=C2\CC3(OC(C)=O)CCCN2C3)c1 (stereo not drawn) | -3.9%

SMILES | inhibition
COCCNC(=O)Nc1ccc2nc(-c3ccco3)c(-c3ccco3)nc2c1 | 90.1% (active)
CCN(C(=O)[C@@H](C1CC1)[C@@H](O)c1ccc2ccccc2c1)c1ccccc1 | -2.01%
CCCCOCCCNC(=O)C[C@H]1C[C@@]2(C(=O)OC)C(=C[C@H](C(C)(C)C)O[C@@H]2C)N(CCc2ccc(OC)c(OC)c2)C1=O | 2.16%
COc1cc(CCC(=O)OCC(=O)Nc2cccc(S(N)(=O)=O)c2)cc(OC)c1OC | -0.51%
CCOC(=O)C1CCN(C(=O)C(C)(C)NC(=O)Nc2ccc(F)c(F)c2)CC1 | 3.2%
C=CCN1C(=O)[C@@H](CC(=O)NCC2CCCCC2)[C@]2(C(=O)OC)CCCCC=C12 | 0.59%
CC(C)(C)c1ccc(CSc2nnc(-c3cccs3)o2)cc1 | -0.85%
CCOC(=O)[C@@]12CN(C(=O)OC(C)(C)C)CC=C1N(Cc1ccc(OC)cc1)C(=O)[C@H]2CC(=O)NCc1ccc(OC)c(OC)c1 | -2.96%
Cc1ccccc1C(=O)N1CCC(C(=O)Oc2ccc(C#N)cc2)CC1 | -4.31%
O=C(CCN1C(=O)c2ccccc2C1=O)NCCCn1ccnc1 | 1.21%
Cc1ccc(NC(=O)c2cc(C)nn2-c2ccccc2)c(C)c1 | -1.51%
COc1ccc(CCNC(=O)CSc2nc3c([nH]2)c(=O)n(C)c(=O)n3C)cc1 | 0.75%
CC(=O)c1ccccc1NC(=O)COC(=O)C1COc2ccccc2O1 (stereo not drawn) | -3.4%
O=C(CCl)NC1CCCCN(Cc2cccc(C(F)(F)F)c2)C1=O (stereo not drawn) | 0.3%
O=C(CN1C(=O)c2ccccc2S1(=O)=O)N1CCc2ccccc21 | -3.85%
CCOC(=O)C1=C(C)NC2=C(C(=O)CC(C)(C)C2)C1c1ccc2c(c1)OCO2 (stereo not drawn) | -1.19%
COc1cccc(CSc2nnc(-c3cccnc3)n2Cc2ccccc2)c1 | -2.05%
COC(=O)[C@]12C[C@H](CC(=O)N3CCOCC3)C(=O)N(Cc3ccc(Cl)cc3Cl)C1=C[C@H](COCc1ccccc1)O[C@@H]2C | 0.62%
OC(c1ccccc1)C(CN1CCOCC1)c1ccccc1 (stereo not drawn) | 2.05%
CC[C@@H](CCC(=O)N(c1ccccc1)c1ccccc1)C1CC1 | -0.47%
Cc1cc(NS(=O)(=O)c2ccc(NC(=O)CSc3nnc(-c4ccc(C(C)(C)C)cc4)n3Cc3ccco3)cc2)nc(C)n1 | 2.06%

SMILES | inhibition
O=C(O)c1ccc(NN=CC2=C(N3CCOCC3)/C(=C/c3ccccc3)CC2)cc1 | 27.7% (active)
Cc1cc(C(=O)NN=C/C=C/c2ccco2)n[nH]1 | 15.1% (active)
Cc1ccc(C(=O)NC(=S)Nc2ccc3[nH]c(=O)[nH]c3c2)cc1C | 16.7% (active)
Cc1cccc(NC(=O)C[C@H]2CC[C@H]3[C@@H](COc4ccc(NC(=O)Nc5ccccc5)cc4C(=O)N3C)O2)c1 | 1.61%
Cc1ccc(NC(=O)Cc2cccc(F)c2)c(S(=O)(=O)N2CCOCC2)c1 | 1.83%
CSc1ccc(C=Nn2c(-c3ccc(F)cc3)n[nH]c2=S)cc1 | 1.18%
Cc1ccc(C(=O)N2CCCc3ccccc32)c(Cl)c1 | 38% (active)
COc1ccc(-c2cc(-c3nnc(SCC(=O)Nc4cccc5ccccc45)n3N)[nH]n2)cc1 | -3.91%
O=[N+]([O-])c1ccc(C=Nc2ccc(Cl)cc2Cl)s1 | -0.56%
O=C(CNS(=O)(=O)c1ccccc1F)N1CCN(c2ccccn2)CC1 | -3.63%
CCCCCCCCNS(=O)(=O)/C=C/c1cc(C)ccc1CNC(=O)OC(C)(C)C | -0.25%
CCN(CC)C(=O)CC[C@@H]1CC[C@]2(CCCN(S(=O)(=O)C3CCCCC3)C2)O1 | -3.12%
COc1cccc(NC(=O)COC(=O)/C=C/c2ccco2)c1 | 20.4% (active)
C/C(=N\NC(=O)c1cccc(N2CCCC2=O)c1)c1ccc(N)cc1 | -2.92%
COC(=O)[C@]12C[C@H](CC(=O)NCc3cccs3)C(=O)N(CCc3ccc(OC)c(OC)c3)C1=C[C@H](C(C)C)O[C@@H]2C1CC1 | 4.37%
C=CCN1C(=O)[C@@H](CC(=O)NCCCCc2ccccc2)[C@]2(C(=O)OCC)CCCCC/C=C/12 | -2.38%
NC(=O)c1ccccc1NC(=O)c1ccccc1F | 30.1% (active)
Cc1cc(C)cc(NC(=O)N2CCC(N(C)CCC(C)C)CC2)c1 | 3.5%
CN(C(=O)COC(=O)c1cc(-c2ccco2)nc2ccccc12)C1CCS(=O)(=O)C1 (stereo not drawn) | 30.7% (active)
CC(=NCc1ccc2c(c1)OCO2)C1=C(O)c2ccccc2C1=O | 14.5% (active)
